Source: PubChem (The Scripps Research Institute Molecular Screening Center)
M1 ag parental = M1 agonist counterscreen hit in parental CHO-K1 cells | hit rate 0.48% among 360,000 | Fluo-8 calcium fluorescence; scaled to maximal ATP response, vehicle zero | activation, % at 3 µM; in the data active = activation above about 15%;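 note: untransfected CHO-K1 host cells lacking M1 receptor as counterscreen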
CHRM1 PAM = positive allosteric modulators of human M1 muscarinic receptor; hit rate 0.088% among 360,000; activation, % at 3 µM; P11229; CHO-K1 hM1, Fluo-8 calcium fluorescence, ACh EC20; 0% = ACh EC20, 100% = maximal ACh; in the data active = activation above about 19%, passing the limit was not always enough
Target sequence (P11229 whole entry, looked up): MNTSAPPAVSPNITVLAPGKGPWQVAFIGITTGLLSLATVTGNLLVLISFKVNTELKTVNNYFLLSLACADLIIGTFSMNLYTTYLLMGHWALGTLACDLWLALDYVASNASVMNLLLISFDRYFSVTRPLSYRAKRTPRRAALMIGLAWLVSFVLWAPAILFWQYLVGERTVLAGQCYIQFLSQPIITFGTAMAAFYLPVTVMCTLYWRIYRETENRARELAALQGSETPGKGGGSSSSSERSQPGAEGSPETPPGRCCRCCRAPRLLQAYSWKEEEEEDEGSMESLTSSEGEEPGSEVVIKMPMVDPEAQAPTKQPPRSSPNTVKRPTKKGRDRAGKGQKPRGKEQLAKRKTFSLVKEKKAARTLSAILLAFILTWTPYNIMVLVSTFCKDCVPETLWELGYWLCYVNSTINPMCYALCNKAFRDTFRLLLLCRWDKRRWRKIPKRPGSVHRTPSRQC
CHO-K1 Ca antag = M1 antagonist counterscreen hit in parental CHO-K1 cells. ATP-induced calcium, Fluo-8 fluorescence. inhibition, % at 3 µM. hit rate 0.6% among 360,000;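 active = inhibition above a per-plate cutoff, the plate's mean sample inhibition plus 3 SD, cut at about 24% in these data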;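 note: 0% = DMSO plus EC80 ATP and 100% = DMSO alone without ATP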
M1 PAM parental = nonselective activator or artifact in parental CHO-K1 calcium assay; ATP EC20, Fluo-8 calcium fluorescence; 0% at ATP EC20, 100% at ATP max; activation, % at 3 µM; hit rate 0.02% among 360,000; AID 602247;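 active = activation above the run cutoff, the mean activation of all test compounds plus 3 SD, cut at about 40% in these data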;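 note: peak over basal fluorescence ratio in a 140 s read after ATP addition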
CHRM1 antagonist = blocks human M1 muscarinic receptor; CHO-K1 hM1, Fluo-8 calcium fluorescence, ACh EC80 antagonist; inhibition, % at 3 µM; hit rate 1.3% among 360,000; AID 588852;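 active = percent inhibition above its own plate's cutoff, namely the mean of that plate's compound wells plus 3 SD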;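 note: peak over basal fluorescence ratio during 140 s after agonist addition; 0% = ACh EC80 plus DMSO and 100% = DMSO alone without agonist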
M1 ag = agonists of human M1 muscarinic receptor; CHO-K1 hM1, Fluo-8 calcium fluorescence, agonist mode; 0% DMSO, 100% acetylcholine EC100; activation, % at 3 µM; hit rate 0.33% among 360,000; AID 588814;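 active = activation above the run's mean compound activation plus 3 SD, cut at about 16% in these data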;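 note: peak over basal fluorescence ratio within a 140 s kinetic read after compound addition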
Starred values were filed as active, the others as inactive; . = not tested or not shown; ! = not confirmed by another sample. Most compounds without a hit are left out; they make up all but 2.4% or so of the library.

SMILES	M1 ag parental	CHRM1 PAM	CHO-K1 Ca antag	M1 PAM parental	CHRM1 antagonist	M1 ag
CCc1nc2ccc(C(=O)Nc3cccc(NS(C)(=O)=O)c3)cn2c1N(C)CCCc1ccccc1	2	-22	3	3	41*	-7
COc1ccc(Cc2nnc(SCc3nc4ccccc4c(=O)[nH]3)n2C)cc1	0	0	-19	8	1	2
COc1ccc2c(c1)Sc1ccccc1N2CCN(C)C	1	-22	-5	20	48*	-4
Cc1cc(CNC[C@H]2O[C@@H](n3cnc4c(N)ncnc43)[C@H](O)[C@@H]2O)no1	1	10	-4	16	-18	-2
CCN1CCN(c2ccc(NC(=O)c3ccccc3F)cc2Cl)CC1	0	-28	22	-7	84*	-9
CC1CN(C(=O)c2ccc(NS(=O)(=O)c3ccc(C(C)(C)C)cc3)cc2)CC(C)O1 (stereo not given)	25*	-3	0	-14	19	39*
O=C(CS(=O)(=O)Cc1ccccc1)Nc1ccc(S(=O)(=O)N2CCOCC2)cc1	1	2	-2	20	-5	-7
Cc1ccc(F)cc1NC(=O)C12CC3CC(C1)CC(n1cnc([N+](=O)[O-])n1)(C3)C2	0	1	-1	2	-2	-7
CCOC(CNc1c([N+](=O)[O-])c(=O)n(C)c(=O)n1C)OCC	0	-3	-9	1	4	-2
CCCCn1c(N)c(N(CCOC)C(=O)COC(=O)c2cc(CCC)c(C)s2)c(=O)[nH]c1=O	0	13	-10	5	-14	-2
Cc1ccc(NC(=O)CN2CCc3cc4c(cc3C2C)OCCCO4)cc1 (stereo not given)	5	-22	-1	1	53*	-4
CC(C)OC(=O)NCCOC(=O)Nc1cccc(Cl)c1	10	-9	29*	2	26	4
Oc1ccc(/C=N/Nc2nc(-c3cccnc3)nc3ccccc23)c(O)c1	6	-3	-5	12	9	-1
c1ccc(CCNc2c3c(nc4ncnn24)CCC3)cc1	21*	-6	-1	7	11	2
CC(C)c1ccc(CNc2ccc3c(c2)ncn3C)cc1	11	-14	-11	27	34*	-9
COc1ccc(N=C2SCC(=O)N2CCc2ccc(OC)c(OC)c2)cc1	8	-15	7	-1	36	-1
Cc1cc(/C=C2\NC(=S)N(C)C2=O)ccc1N1CCCC1	76*	-30	60*	-18	59*	55*
CCCn1c(C(C)NC(=O)c2ccccc2)n[nH]c1=S (stereo not given)	17*	5	0	12	-11	-2
OC(C#CCCN1CCCCC1)(c1ccccc1)C1CCCCC1 (stereo not given)	1	-25	0	1	97*	-7
CCOC(=O)c1ccc(S(=O)(=O)N2CCN(CC(O)COc3ccc(C#N)cc3)CC2)cc1 (stereo not given)	4	17	1	10	-18	1
CC1(C2CC2)NC(=O)N(CC(=O)N2CCN(c3ccccc3)CC2)C1=O (stereo not given)	1	18	-19	25	-12	0
CCCCN(CC)C(=O)c1cc2cc3ccc(OC)cc3nc2o1	1	5	25*	-20	-8	-1
O=C(NCCc1ccccc1)C(=O)NC1CCCCC1	0	4	-15	-5	-31	-3
Cc1ccc(NC(=O)C2(C)CCCN(C(C)C)C2)cc1C (stereo not given)	0	6	6	-7	-2	-4
Cn1cc(Cc2ccc(C(=O)N3CCN(Cc4ccccc4)CC3)cn2)c2ccccc21	4	-6	-6	12	-7	-4
SMILES	M1 ag parental	CHRM1 PAM	CHO-K1 Ca antag	M1 PAM parental	CHRM1 antagonist	M1 ag
CC(C)C[C@H]1CN([C@@H](Cc2ccccc2)CN2CCC[C@H]2CN2C(=O)C(=O)NC[C@@H]2Cc2ccc(O)cc2)C(=O)C(=O)N1CCc1ccccc1	0	.	16	-7	.	.
CCN(CC(=O)N1CCCC1)S(=O)(=O)c1ccc2ccccc2c1	1	0	-5	18	-8	-3
COc1ccc(OCC(=O)Nc2ccc(N3CCOCC3)c(Cl)c2)cc1	4	1	-3	20	-6	1
Nc1ccccc1-n1cccc1	0	15	-11	6	-23	-1
Cc1nc(SCC(=O)N(C)C2CCS(=O)(=O)C2)c(C#N)c(C)c1C (stereo not given)	0	15	-24	18	-12	-3
O=C1CCCN2N=C(SCC(=O)Nc3cccc(C(F)(F)F)c3)SC2=N1	15	-12	26*	-11	27*	-3
CCOC(=O)Cn1c(=O)oc2cc(S(=O)(=O)Nc3ccc(F)cc3)ccc21	8	7	-3	1	-2	31*
COc1ccc(C2=NOC(Cn3nc(C(=O)NCc4ccc(C)cc4)cc3-c3ccccc3)C2)cc1 (stereo not given)	5	-13	-7	9	28	-3
O=C(COC(=O)/C=C/c1cccc(F)c1)Nc1ncccn1	1	24*	-17	20	-14	-3
CC(C)N1CCN(c2ccncc2S(=O)(=O)N2CCOCC2)CC1	0	-20	-9	16	48*	-6
Cc1ccc(C#CC[N+](C)(C)CC#Cc2ccccc2)cc1	0	-18	-9	0	30*	-7
Cc1cc(=O)[nH]c(SCC(=O)N2CCN(C(c3ccccc3)c3ccccc3)CC2)n1	1	-21	-8	3	52*	-5
CCOC(=O)c1[nH]ncc1CN1CCCC(C(=O)c2ccc(SC)cc2)C1 (stereo not given)	0	-6	6	-4	3	-14
CN(C)S(=O)(=O)N1CCC(Oc2cccc(C(=O)NC3CCCCCC3)c2)CC1	15*	-9	17	-6	22	1
OC1C(O)C(O)C(O)C(O)C1O (stereo not given)	0	-1	-2	8	100*!	-1
Cc1csc(N(C)C(=O)CSc2nnc(COc3cccc4ccccc34)o2)n1	-1	-9	6	61*	16	-3
CNC[C@@H]1Oc2cc(Br)ccc2S(=O)(=O)N([C@@H](C)CO)C[C@@H]1C	0	-3	-15	9	0	-11
COc1ccc(CNC(C)CCc2ccccc2)cc1 (stereo not given)	0	2	-2	-9	-18	-10
CCN(CC)CCN1C(=O)c2ccccc2NC1c1ccccc1F (stereo not given)	0	-37	-13	-1	89*	-12
CCOC(=O)/C(=C/C=C1\Sc2cc(OCC)c(OCC)cc2N1CC)C(C)=O	46*	-21	30*	-15	27	70*
Cc1ccc(NS(=O)(=O)c2ccc3c(c2)CCC(=O)N3)cc1	1	-10	-14	6	13	1
COc1ccc(NC(=O)Nc2ccc(C(=O)N3CCOCC3)cc2)c(OC)c1	1	11	-5	29	-8	-5
